# Measurements taken from PubChem BioAssay AID463173 (ICCB-Longwood Screening Facility, Harvard Medical School, 2010).
# Hit rate of the full screen: of about 52,000 compounds, about 1,700 (3.3%) were called active. Rule as the data show it: active = survival mostly below about 52% (no sharp cut-off); inactive = mostly above about 56%. The list comes from a sample in which actives are over-represented; it also holds similar structures and randomly drawn compounds.
# Tested on: Wild type
# Assay: growth inhibition of S. aureus wild type versus tarO mutant, primary screen, teichoic acid synthesis inhibitors, RN4220, OD600 (AID 463173)
# Conditions: S. aureus RN4220 wild type/DeltatarO growth, OD600, 18 h, active compounds read low, screened at 18.75 µg/mL (by protocol)
row,Structure (SMILES),survival
1,CCn1c(=O)cc(OCC(=O)N(C)c2cc(Cl)ccc2C)c2ccccc21,62% (inactive)
2,CCOc1ccc(N(CC)C(=O)Cn2cnc3sc(C)c(S(=O)(=O)N4CCN(c5ncccn5)CC4)c3c2=O)cc1,78% (inactive)
3,Cc1ccc(CNC(=O)CCCN2C(=O)CCn3nc(-c4cn(C)c5ccccc45)cc32)cc1,76% (inactive)
4,Cc1ccccc1-c1noc(CSc2nc(-c3ccc(F)cc3)cc(=O)[nH]2)n1,10% (active)
5,CCOC(=O)C1CCCN(c2c(C(=O)c3ccccc3)cnc3ccc(F)cc23)C1 (centres undefined),22% (inactive)
6,Cc1nc2c(C(=O)NCCc3ccccc3)c[nH]n2c(=O)c1Cc1ccc(F)cc1Cl,-15% (active)
7,Cc1ccc(C)c(CN2C(=O)C(O)(c3c[nH]c4ccccc34)c3ccccc32)c1 (centres undefined),116% (inactive)
8,Cc1c(CNC(C)CCc2ccccc2)c(C(=O)O)c(C)n1Cc1ccc(F)cc1 (centres undefined),93% (inactive)
9,CN(C)CCNC(=O)c1ccc(-n2c(-c3ccccc3)cc3c2CCCCC3)cc1,17% (inactive)
10,Cn1c(-c2ccc3c(c2)OCO3)cnc1NCc1cc(Cl)ccc1O,112% (inactive)
11,CCc1ccc(NC(=O)N2CCN(C(=O)c3nsc4ccccc34)CC2)cc1,76% (inactive)
12,O=C(c1ccco1)n1nc(-c2ccccc2)nc1NCc1ccc(Cl)cc1,85% (inactive)
13,COc1cc(OC)cc(C(=O)Nc2ccc(S(=O)(=O)N3CCCCC3c3cccnc3)cc2)c1 (centres undefined),71% (inactive)
14,O=C(NCC1COc2ccccc2O1)c1cn(Cc2ccc(F)cc2)nn1 (centres undefined),107% (inactive)
15,COc1ccc(CNC(=O)c2cnn(-c3ccccc3)c2-n2cccc2)cc1OC,126% (inactive)
16,COc1ccccc1NC(=O)c1sc2cccc(Cl)c2c1Cl,71% (inactive)
17,CCc1ccc(NC(=O)N(Cc2c[nH]c3ccccc23)C2CCCCCC2)cc1,127% (inactive)
18,O=C(COc1ccccc1Cl)N(Cc1ccco1)Cc1ccco1,81% (inactive)
19,Cc1c(Cl)cccc1-c1ccc(C(=O)Nc2ccc(F)cc2)o1,-1% (active)
20,COc1ccc(Cl)cc1NC(=O)COC(=O)CC(C)(C)CC1=NS(=O)(=O)c2ccccc2N1,81% (inactive)
21,CCn1ccc2cc(S(=O)(=O)N3CCCN(C(=O)Nc4ccc(C)cc4Cl)CC3)ccc21,63% (inactive)
22,NC(=O)C1CCCN1S(=O)(=O)c1ccc(F)cc1 (centres undefined),110% (inactive)
23,Cc1ccc2c(c1)sc1nc(=O)n(-c3cccc(Cl)c3)c(=O)n12,70% (inactive)

row,Structure (SMILES),survival
1,Cc1ccc(NS(=O)(=O)c2ccc3[nH]c4c(c3c2)CCCCCC4)cc1C,-3% (active)
2,Cc1ccc(Nc2c(-c3ccc(C)s3)nc3ccccn23)cc1,31% (inactive)
3,Cc1ccc(-c2onc(C)c2C)cc1S(=O)(=O)Nc1ccc(Cl)cn1,89% (inactive)
4,COc1ccc(OC)c(Nc2nc3ccccc3nc2-n2nc(C)cc2C)c1,10% (active)
5,CCCS(=O)(=O)N1CCN(Cc2ccc(OC)c(OCC)c2)CC1,103% (inactive)
6,CCCOc1ccc(C(=O)Nc2sc3c(c2C(=O)OCC)CCCCC3)cc1,27% (inactive)
7,CSc1ccc(/C=C/c2nc3ccccc3n2S(=O)(=O)c2cccc(Cl)c2)cc1,66% (inactive)
8,COc1ccc2c(c1)c1c(c(=O)n(-c3ccccc3C)c(=O)n1CC(N)=O)n2C,82% (inactive)
9,CCc1ccc2oc(-c3cc(NC(=O)c4cccs4)ccc3Cl)nc2c1,12% (inactive)
10,Cc1ccc(OCC(=O)Nc2ccccc2C(=O)OCc2cc(=O)n3c(C)csc3n2)cc1,72% (inactive)
11,Clc1ccc2nc(-c3ccc(Br)o3)c(Nc3ccc4c(c3)OCCO4)n2c1,93% (inactive)
12,CCCCCCn1c(CNC(=O)c2ccccc2)nc2ccccc21,91% (inactive)
13,CCOC(=O)Cn1nc(N2CCN(c3ccc(F)cc3)CC2)ccc1=O,73% (inactive)
14,CC(C)COc1ccc(Nc2ncnc3ccc(Br)cc23)cc1,79% (inactive)
15,COc1ccc(Cn2nnnc2CN2CCC(NC(=O)c3cccc(OC)c3)CC2)cc1,115% (inactive)
16,CCOC(=O)C1CCN(C(=O)c2ccc(-n3ccc4ccccc43)s2)CC1,71% (inactive)
17,CC1CCN(S(=O)(=O)c2cc(C(=O)Nc3ccc(Br)cc3F)n(C)c2)CC1,77% (inactive)
18,O=C(c1cccs1)c1cn(CCOc2ccc(Cl)cc2)c2ccccc12,80% (inactive)
19,Cc1nnc(C)c2c(C)n(-c3ccc4c(c3)OCO4)c(C)c12,111% (inactive)
20,O=C(NCc1ccccc1Cl)c1ccc(CSCc2cccc(F)c2)o1,-1% (active)
21,CCOCCc1nn2c(=O)cc(COC(=O)c3ccccc3OC)nc2s1,78% (inactive)
22,CCCOc1ccc(CNC(=O)c2ccc(-n3c(C)cc4c3CCC(C)C4)cc2)cc1 (centres undefined),113% (inactive)
23,CCOc1ccc(-c2cnc(NCc3cccc(Cl)c3)n2C)cc1,52% (inactive)

row,Structure (SMILES),survival
1,CCOc1ccc2c(c1)[C@@H]1C=CC[C@@H]1[C@H](c1ccccc1Cl)N2,0% (active)
2,Cc1cccc(-c2noc(CN(C(=O)c3ccccc3Cl)C(C)C)n2)c1,86% (inactive)
3,Cc1ccc(NCc2nc3ccccc3n2CCOc2ccccc2C)cc1,-20% (active)
4,CC(C)(C)c1ccccc1NC(=O)CSc1nc(-c2cccs2)cc(C(F)(F)F)n1,10% (active)
5,Cc1ccc(-n2ncc3c(NCCc4ccccc4)ncnc32)cc1,76% (inactive)
6,COc1cc(NC(=O)CSc2ncc3c(n2)-c2ccc(Cl)cc2N(Cc2ccccc2)S3(=O)=O)cc(OC)c1,65% (inactive)
7,CCN1CCN(c2c(S(=O)(=O)c3ccc(Cl)cc3)cnc3ccccc23)CC1,82% (inactive)
8,O=S(=O)(NCCc1csc2nc(-c3ccccc3)nn12)c1cccs1,81% (inactive)
9,Fc1ccc(CNc2cc(-c3ccccc3)nc3nncn23)cc1,29% (inactive)
10,CC(C)Oc1ccc(CNC(=O)Cc2ccc(NC(=O)N3CCSc4ncccc43)cc2)cc1,73% (inactive)
11,Cc1ccc(-c2nc(S(=O)(=O)c3ccc(C)cc3)c(N3CCN(c4ccccc4)CC3)o2)cc1,104% (inactive)
12,COc1cccc(CNC(=O)CCS(=O)(=O)c2ccc3c(c2)CC(C)N3C(=O)C2CC2)c1 (centres undefined),-3% (active)
13,CCOC(=O)CSc1nc2cc3c(cc2c(=O)n1CCCC(=O)NCCc1ccc(OC)c(OC)c1)OCO3,-4% (active)
14,CCOC(=O)c1c(NC(=O)c2ccc(S(=O)(=O)N(CC)CC)cc2)sc2c1CCCCC2,80% (inactive)
15,O=C(Nc1cccc(C(=O)OCc2cc(=O)n3c4c(sc3n2)CCCC4)c1)c1cccc(Cl)c1,73% (inactive)
16,CCOc1ccc(NC(=O)NCCN2CCN(c3cc(Cl)ccc3C)CC2)cc1,53% (inactive)
17,COc1ccc2c(c1)c1c(c(=O)n(Cc3ccccc3)c(=O)n1CC(=O)Nc1c(C)cccc1C)n2C,81% (inactive)
18,Cc1ccc(N(Cc2cccs2)C(=O)c2ccccc2[N+](=O)[O-])cc1,82% (inactive)
19,COc1ccccc1CNC(=O)Cn1c(=O)nc(-c2ccccc2)c2ccccc21,67% (inactive)
20,COc1cc(NC(=O)c2ccc(C)cc2)ccc1NC(=O)c1cc2ccccc2o1,75% (inactive)
21,COc1ccc(C)cc1NC(c1nnc(-c2ccccc2)o1)c1ccc(F)cc1Cl (centres undefined),3% (active)
22,CCc1ccc(-c2cn3c(n2)SCC3)cc1,111% (inactive)
23,O=C(NCC1CCCO1)C1CC(=O)N(c2ccccc2)C1 (centres undefined),123% (inactive)

row,Structure (SMILES),survival
1,O=C(CSc1nc(-c2ccccc2)no1)N1CCN(c2ccc(F)cc2)CC1,91% (inactive)
2,CCCN1CCN(CCCNC(=O)c2cc3c(=O)n(CC)c4ccccc4c3s2)CC1,85% (inactive)
3,CCCCCn1c(NCc2ccccc2OC)nc2ccccc21,-5% (active)
4,Cc1ccc2c(c1)sc1nc(=O)n(-c3ccc(Cl)cc3)c(=O)n12,77% (inactive)
5,Cc1ccc(CCNC(=O)c2c(C)oc3nc(C)nc(N4CCOCC4)c23)cc1,124% (inactive)
6,COc1ccc(CNC(=O)c2cccc(NC(=O)N3CCSc4ncccc43)c2)cc1,67% (inactive)
7,Clc1cccc(-c2noc3ncnc(NC4CCCCC4)c23)c1,79% (inactive)
8,CCOC(=O)c1ccc(NC(=O)CC2Nc3cccc4cccc(c34)NC2=O)cc1 (centres undefined),-13% (active)
9,COc1ccc(-c2cc(C(=O)Nc3c(C)n(C)n(-c4ccccc4)c3=O)no2)cc1,73% (inactive)
10,Cc1cccc(-n2ncc(C(=O)Nc3ccc4c(c3)OCO4)c2C2CCN(C(=O)OC(C)(C)C)CC2)c1,89% (inactive)
11,Cc1cccc(C)c1NC(=O)CSc1ncc2c(n1)-c1ccc(Cl)cc1N(Cc1ccccc1)S2(=O)=O,-2% (active)
12,Cc1cc(C)n(-c2nc3cc(Cl)ccc3nc2N2CCN(c3cccc(C)c3C)CC2)n1,-1% (active)
13,O=C(CN1CCC(n2cnc3cc(F)ccc32)CC1)Nc1ccccc1Br,108% (inactive)
14,COc1cccc(N2CCN(S(=O)(=O)c3ccc(-c4ccno4)cc3OC)CC2)c1,57% (inactive)
15,CC(C)(C)OC(=O)N1CCC(c2c(C(=O)N3CCN(c4ncccn4)CC3)cnn2-c2ccccc2)CC1,87% (inactive)
16,Cc1ccc(NS(=O)(=O)c2ccc3c(c2)NC(=O)C(C)C(=O)N3)cc1F (centres undefined),86% (inactive)
17,CCc1ccc(-c2nc(CN3CCCC(C(=O)NCc4ccc(C)cc4)C3)c(C)o2)cc1 (centres undefined),88% (inactive)
18,Cc1ccc2sc(N3CCN(C(=O)C4COc5ccccc5O4)CC3)nc2c1C (centres undefined),148% (inactive)
19,CN(C(=O)Nc1cn(C)c(=O)c2ccccc12)c1ccccc1,-6% (active)
20,CCOc1cc(CNC(=O)C2COc3ccccc3C2)cc(OCC)c1OCC (centres undefined),73% (inactive)
